# According to PubChem BioAssay (NCATS):
# Inconclusive results are not listed. Unmarked numbers belong to inactive results. Calls follow the shape of the dose curve; as a rule, active = well fitted inhibition curve with a large enough effect; inconclusive = small, poorly fitted or top-dose-only effect; inactive = flat fitted curve, though single readings scatter.
# Molecular target: Lysine-specific demethylase 5B (Homo sapiens) (UniProt Q9UGL1)
# Experiment: Optimization screen for KDM5B Histone Demethylases FDH coupled qHTS against the LOPAC library (AID 1347166); also: 0% is about no effect
# Details: KDM5B demethylation, FDH-coupled NADH fluorescence (FDH is formaldehyde dehydrogenase); at 57.5 µM (top of the series)
# From the text: Assay Submitter (PI): Qin Yan, Ph.D. (Yale University) and Xiaodong Cheng, Ph.D. (MD Anderson)
# This project was funded as part of the NCI NEXT Program and Chemical Biology Consortium (CBC)
# The histone demethylases, KDM5A and KDM5B catalyze the demethylation of lysine 4 on histone H3 (H3K4me3/2). They
# are overexpressed in a variety of cancers and have been implicated in cancer cell growth, metastasis, drug resistance, and tumor growth. KDM5A is amplified and overexpressed in breast and gastric cancer; and is translocated in leukemia. While KDM5B is highly expressed in human mammary tumors and breast cancer cell lines, but not in normal adult breast tissue. Moreover, knockdown of KDM5B leads to upregulation of tumor suppressor genes, including BRCA1. The goal of this project is to employ qHTS to identify selective small molecule inhibitors of KDM5A/B demethylase activity to better understand the role of KDM5 in cancer and to develop novel therapies.
# We employed an FDH-coupled assay previously reported by Sakurai et al. to monitor in vitro KDM5 demethylase activity. Compounds showing dose response inhibition are re-acquired, validated, and tested for non-specific interference with the formaldehyde dehydrogenase (FDH) counterscreen. True inhibitors are validated using an AlphaLisa secondary screen, which employs an H3K4(me2-1)-specific antibody to monitor demethylation of a biotin-tagged H3K4(me3) peptide substrate. Inhibitors are profiled against KDM4A and KDM6A AlphaLisa counterscreens to determine level of demethylase specificity; and against the TruHits counterscreen to eliminate non-specific inhibitory activity on the AlphaLISA detection method. Selective inhibitors identified from the primary and secondary screening are tested in cells using immunofluorescence to monitor global H3K4 tri-methylation as a measure of KDM5A/B inhibition. This assay is run against the NCGC Lopac collection of about 1,200 compounds to evaluate its amenability to quantitative High Throughput Screening (qHTS) platform.
# Early Translation Branch (ETB)
# National Center for Advancing Translational Sciences (NCATS), Rockville, MD
# National Institute of Health (NIH), Bethesda, Maryland
# [1] Sakurai, M et al. A miniaturized screen for inhibitors of Jumonji histone demethylases. Mol Biosyst. 2010 Feb;6(2):357-64. doi: 10.1039/b912993f. Epub 2009 Oct 8.
# 1536-well Black, solid bottom, medium binding assay plate is purchased from Greiner Bio-one. The enzymes (KDM5B) and substrate (H3K4me3/2) are provided by the principal investigators. The buffer for this assay is composed of 50mM HEPES at pH 7.5 with 0.01% Tween-20.
# FDH coupled qHTS protocol:
# Three microliter enzyme mix (buffer + 200nM KDM5BDeltaAP final concentration) is dispensed into the assay plate using the BioRAPTR Flying Reagent Dispenser (FRD; Beckton-Dickenson). Compound (at various final concentration) and control solution is pin transferred to the assay plate using the Kalypsys 1536-pin tool apparatus. The assay plate is incubated for 10 min at room temperature followed by addition of 1uL substrate mix (buffer + 100uM ascorbic acid, 50uM ferrous ammonium sulfate, 12.5uM H3K4Me3, 25uM a-ketoglutarate, 0.25 mM NAD+, 0.25 U/mL formaldehyde dehydrogenase using the FRD yielding a total reaction volume of 4 uL. Initial fluorescence (Read1) is detected using the PerkinElmer ViewLux plate reader equipped with 340 nm excitation and 450 nm emission filters. The final fluorescence (Read2) signal is obtained after 30 min of room temperature incubation. Delta RFU is calculated (Read2 - Read1) and is used to generated dose response curves
# Lysine-specific demethylase 5B (Homo sapiens), sequence (Q9UGL1 whole entry, looked up): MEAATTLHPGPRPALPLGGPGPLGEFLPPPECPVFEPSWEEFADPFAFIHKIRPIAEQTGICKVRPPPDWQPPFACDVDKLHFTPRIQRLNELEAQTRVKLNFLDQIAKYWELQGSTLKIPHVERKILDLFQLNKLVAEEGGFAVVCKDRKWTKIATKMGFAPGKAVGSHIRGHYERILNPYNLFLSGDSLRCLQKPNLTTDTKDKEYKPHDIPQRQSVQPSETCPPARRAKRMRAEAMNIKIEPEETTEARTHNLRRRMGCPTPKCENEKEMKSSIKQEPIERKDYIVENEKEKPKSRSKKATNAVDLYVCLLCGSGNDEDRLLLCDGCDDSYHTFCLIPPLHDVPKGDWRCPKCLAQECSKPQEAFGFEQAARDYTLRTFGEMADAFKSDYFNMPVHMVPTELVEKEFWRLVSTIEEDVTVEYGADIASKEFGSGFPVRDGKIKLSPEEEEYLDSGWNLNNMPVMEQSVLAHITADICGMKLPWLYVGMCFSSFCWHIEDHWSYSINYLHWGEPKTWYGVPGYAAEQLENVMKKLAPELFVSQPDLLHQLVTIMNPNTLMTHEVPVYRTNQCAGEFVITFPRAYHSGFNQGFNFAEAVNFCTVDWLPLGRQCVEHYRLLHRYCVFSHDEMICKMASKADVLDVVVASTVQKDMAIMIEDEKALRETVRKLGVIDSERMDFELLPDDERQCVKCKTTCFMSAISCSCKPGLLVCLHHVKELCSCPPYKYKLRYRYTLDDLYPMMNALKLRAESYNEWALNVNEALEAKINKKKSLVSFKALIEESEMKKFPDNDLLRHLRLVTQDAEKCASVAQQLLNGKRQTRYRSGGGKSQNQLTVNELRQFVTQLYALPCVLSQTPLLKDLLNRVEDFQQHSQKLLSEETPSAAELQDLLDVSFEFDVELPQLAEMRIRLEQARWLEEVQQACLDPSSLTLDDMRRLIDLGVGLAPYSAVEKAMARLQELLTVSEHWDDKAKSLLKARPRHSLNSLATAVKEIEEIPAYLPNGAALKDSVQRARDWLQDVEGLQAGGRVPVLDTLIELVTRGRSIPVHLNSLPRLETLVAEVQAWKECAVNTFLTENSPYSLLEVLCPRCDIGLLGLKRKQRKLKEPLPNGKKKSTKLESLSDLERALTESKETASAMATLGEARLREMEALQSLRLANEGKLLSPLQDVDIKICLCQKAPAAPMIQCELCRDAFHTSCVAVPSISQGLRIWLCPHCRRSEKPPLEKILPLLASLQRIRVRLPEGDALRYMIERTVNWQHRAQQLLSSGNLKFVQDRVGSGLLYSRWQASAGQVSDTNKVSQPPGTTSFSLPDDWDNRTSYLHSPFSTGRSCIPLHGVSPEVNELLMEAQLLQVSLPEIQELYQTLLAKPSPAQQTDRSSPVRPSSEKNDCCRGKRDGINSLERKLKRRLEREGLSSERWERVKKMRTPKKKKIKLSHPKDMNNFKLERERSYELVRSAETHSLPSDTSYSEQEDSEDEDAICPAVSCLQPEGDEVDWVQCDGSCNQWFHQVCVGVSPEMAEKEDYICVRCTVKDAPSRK
row,Compound,"activity, negative = inhibition [%]"
1,O=c1onc2n1-c1cc(Br)ccc1OC2,-6.75
2,NCCS(=O)O,-4.01
3,Nc1ccc(CCNc2ncnc3c2ncn3C2OC(CO)C(O)C2O)cc1 (stereo not given),-7.72
4,O=C(O)[C@H]1NCCC[C@H]1C(=O)O,-4.16
5,OC1(c2ccc(Cl)cc2)CCN(Cc2c[nH]c3ccccc23)CC1,-0.728
6,N[C@H]1CONC1=O,-4.96
7,CC1=C(C(=O)O)N2C(=O)[C@@H](NC(=O)C(N)C3=CCC=CC3)[C@H]2SC1 (stereo not given in full),-22.8
8,NCCCNCCCCNCCCN,-4.41
9,Cn1ccnc1,-0.951
10,NC(N)=N[C@@H](CCC(=O)O)C(=O)O,-1.71
11,N[C@@H](Cc1c[nH]c2ccccc12)C(=O)O,-20.4
12,CCOC(=O)C12CC1/C(=N/O)c1ccccc1O2 (stereo not given),-9.53
13,CCCCCCCCCCC(C)(C)C(=O)Nc1c(OC)cc(OC)cc1OC,-22.8
14,N[C@@H](CS(=O)O)C(=O)O,-4.61
15,c1ccc2c(c1)CC(N1CCN(c3cccc4c3OCCO4)CC1)C2,-5.51
16,N[C@@H](CCC(=O)N[C@H](CSN=O)C(=O)NCC(=O)O)C(=O)O,-9.68
17,COc1ccc2c(c1)c(CC(=O)O)c(C)n2Cc1ccc(Cl)cc1,-5.89
18,CC(=O)N[C@@H](Cc1c[nH]c2ccccc12)C(=O)OCc1cc(C(F)(F)F)cc(C(F)(F)F)c1,-9.61
19,COCc1nc2c([nH]1)c(=O)n(C)c(=O)n2CC(C)C,-5.87
20,CSc1nc(N)c2ncn([C@@H]3O[C@H](COP(=O)(O)OP(=O)(O)O)C(O)[C@H]3O)c2n1 (stereo not given in full),-13.8

row,Compound,"activity, negative = inhibition [%]"
1,COC(=O)C(N)Cc1ccc(Cl)cc1 (stereo not given),-3.16
2,O=C(O)C1CCCNC1 (stereo not given),-0.313
3,NCC(O)(CS(=O)(=O)O)c1ccc(Cl)cc1 (stereo not given),-2.36
4,CCCCS(=N)(=O)CC[C@H](N)C(=O)O (stereo not given in full),-2.9
5,COc1cc(CNC(=O)CCCCCCC(C)C)ccc1O,-17
6,Nc1ncnc2c1ncn2C1CCCC1,-3.1
7,CCCCCCCCCC(=O)NC(CN1CCOCC1)[C@H](O)c1ccccc1 (stereo not given in full),-9.31
8,CC(C)(C)c1cc(/C=C(\C#N)C(N)=S)cc(C(C)(C)C)c1O,-26.1
9,Nc1ncnc2c1nc(Sc1ccc(Cl)cc1)n2[C@H]1OC2COP(=O)(O)O[C@@H]2C1O (stereo not given in full),-0.0945
10,C[C@@]1(C2CCCC2)Cc2cc(OCC(=O)O)c(Cl)c(Cl)c2C1=O,-5.03
11,COC(=O)C(C)(N)Cc1ccc(O)cc1 (stereo not given),-17.5
12,CNCCc1cnc(CCC(c2ccccc2)c2ccccc2)[nH]1,-15.1
13,C#CC(N)CCC(=O)O (stereo not given),-0.625
14,CC#CCOC(=O)c1c(C)nc2sc3c(c2c1N)CCC(O)C3 (stereo not given),-10.9
15,C=C1C(=O)O[C@@H]2[C@H]3O[C@]3(C)CCC=C(C)CC[C@@H]12,-8.83
16,Cn1cc(C(F)(F)F)nc1-c1ccc(OCC(O)CNCCOc2ccc(O)c(C(N)=O)c2)cc1 (stereo not given),-27.4
17,O=C(O)c1ccccc1Nc1ccccc1,-9.73
18,O=C(O)C1CCNCC1,-5.33
19,CCCCOc1cc(CC2CNC(=O)N2)ccc1OC (stereo not given),-3.5
20,N=C(N)c1ccc(OCCCCCOc2ccc(C(=N)N)cc2)cc1 (tested in a mixture with another compound),-13.6
